# Screens deposited in PubChem BioAssay by National Center for Advancing Translational Sciences (NCATS).
# Methyltransferases = Primary Screen for Target Class Profiling of Small Molecule Inhibitors of Methyltransferases; purified enzyme, MTase-Glo SAH luminescence; stronger effect = lower value; calls only at 40 µM; actives 3.9% (n = 25,000); call rule not given here
#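 Each enzyme was assayed with SAM and its substrate. SAH formation detected by MTase-Glo luminescence; single-point 40 uM screen[…].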
# Numbers without * were called inactive; i = inactive; + = active, no number; ! = not confirmed by another sample. Shown is part of a subset that was picked to be rich in hits. % is set by controls: 0 for no effect and ±100 for the full control effect.
SMILES,Methyltransferases
NCCc1ccc(O)c(O)c1,+
Cc1cc(C)cc(NC(=O)CCc2nnc3n(Cc4ccccc4Cl)c(=O)c4ccccc4n23)c1,i
COc1ccc(CN2C(=O)c3cc4c(OC)ccc(OC)c4n3CC2(C)C(=O)NC2CCCC2)cc1 (stereo not drawn),i
CCCN1CCN(CCCNC(=O)c2cc3n(n2)CC(C)(C(=O)NC2CCCC2)N(CC)C3=O)CC1 (stereo not drawn),i
CCOC(=O)c1cc2n(n1)CC(C)(C(=O)NC1CCCC1)N(CCc1cccs1)C2=O (stereo not drawn),i
COc1ccccc1CNCCCCCCNCCCCCCCCNCCCCCCNCc1ccccc1OC,+
Cc1ccc(CNc2ncnc3ccc(-c4ccc(CO)o4)cc23)o1,+
CC1CCCCN1CCCN1C(=O)c2cc3occc3n2CC1(C)C(=O)NC1CCCCCCC1 (stereo not drawn),i
C=C1CC/C=C(/C(=O)O)CCC2C1CC2(C)C (stereo not drawn),i
CCCCOc1ccc2c(-c3ccccc3)cc(=O)oc2c1,i
O=C(Nc1ccc(S(=O)(=O)C(F)(F)F)cc1)C1=CCN(c2ncccc2C(F)(F)F)CC1,i
O=C(CCc1nnc2n(Cc3ccc(Cl)cc3)c(=O)c3ccccc3n12)NCCN1CCCC1,+
CCOc1ccc(CN2C(=O)c3nc4ccccc4n3CC2(C)C(=O)NC2CCCCC2C)cc1 (stereo not drawn),i
CC(C)C[C@H](CO)Nc1nc(S[C@@H](C)c2ccccc2)nc2nc(N)sc12,+
COc1ccccc1CNC(=O)c1ccc2c(=O)n(-c3ccc(F)cc3)c3nnc(C)n3c2c1,i
COC(=O)c1ncn2c1C(=O)N(Cc1ccccc1OC)C(C)(C(=O)NC1CCCCCC1)C2 (stereo not drawn),i
O=C(Cn1c(=O)oc2cc(S(=O)(=O)N3CCCC3)ccc21)NCCc1ccc(Cl)cc1,i
COc1ccc(CN2C(=O)c3cc4ccc(OC)cc4n3CC2(C)C(=O)NC2CCCC2)cc1 (stereo not drawn),i
CCC(C(=O)NCc1ccccc1OC)n1ccc2cc(S(=O)(=O)N3CCCCC3)ccc21 (stereo not drawn),i
CC(C)CCNC(=O)C1c2c(n(C)c3ccccc23)SCC(=O)N1Cc1ccc(F)cc1 (stereo not drawn),i
COc1cccc(-c2cc(-c3cccs3)nc3c(C)noc23)c1,i
CC(C)Cn1c(=O)c2ccccc2n2c(SCC(=O)Nc3ccc(C(C)C)cc3)nnc12,i
CCN1C(=O)c2cc(C(=O)NCc3ccccc3)nn2CC1(C)C(=O)NC1CCCC1 (stereo not drawn),i
COc1c2cc(c(O)c1OC)-c1cc(ccc1O)CCC(O)CCCC2 (stereo not drawn),i
Cc1ccc(C)c(S(=O)(=O)c2nnn3c2nc(N2CCCC2)c2ccccc23)c1,i
SMILES,Methyltransferases
COC(=O)c1cccc(NC(=O)N2Cc3c(sc4c3CCCC4)-n3cccc3C2c2ccccc2)c1 (stereo not drawn),i
COc1ccccc1C(=O)N1CCC(Cc2nncn2-c2ccccc2)CC1,i
O=C(O)C1(Cc2cccc(Nc3nccs3)n2)CCC(Oc2cccc(Cl)c2F)CC1 (stereo not drawn),+!
O=C(O)c1cc(-c2c(-c3ccccc3)nn3ccccc23)n[nH]c1=O,i
O=C(c1ccc(Cl)s1)N1CCC2(COc3ncccc3S(=O)(=O)N2)C1 (stereo not drawn),i
CC(C)c1nc2c(NC(=O)Nc3cccc(Cl)c3)cccn2n1,i
CCC(C)NC(=O)c1ccc2c(=O)n(CC(C)C)c3nn(CC(=O)Nc4ccc(C)cc4)c(=O)n3c2c1 (stereo not drawn),i
CCCn1cnc2c1CN(S(=O)(=O)c1ccc(F)cc1)[C@H](C(=O)OC)C2,i
COC(=O)c1cc(COc2cc3oc(=O)cc(-c4ccccc4)c3cc2Cl)c(C)o1,i
Cc1ncc(CCCN(C)C)cc1Nc1ncc2c(n1)-c1ccc(C(F)(F)F)cc1NC(=S)C2,+
CC1(C)CC[C@]2(C(=O)O)CC[C@]3(C)C(=CCC4[C@@]5(C)C[C@@H](O)[C@H](O)C(C)(C)C5CC[C@]43C)[C@@H]2[C@@H]1O (stereo partly drawn),i
CC(C)(C[C@@](O)(Cc1cc2ccncc2[nH]1)C(F)(F)F)c1cc(F)ccc1O,+
Cc1ccc(NC(=O)Cn2nc3n(CC(C)C)c(=O)c4ccc(C(=O)NCC(C)C)cc4n3c2=O)cc1C,i
Cc1ccc(NC(=O)Cn2nc3n(C(C)C)c(=O)c4ccc(C(=O)NCC(C)C)cc4n3c2=O)cc1,i
COc1ncccc1-c1n[nH]c2c1CC(=O)N(Cc1ccccc1)C2,i
Cc1cccc(NC(=O)Cn2nc3n(C)c(=O)c4ccc(C(=O)NC5CCCCC5)cc4n3c2=O)c1,i
CCOC(=O)c1cc2n(n1)CC(C)(C(=O)NC1CCCCC1)N(c1ccc(F)cc1C)C2=O (stereo not drawn),i
CN(C)c1ccc(C2NC(C(=O)O)Cc3c2[nH]c2ccccc32)cc1 (stereo not drawn),i
Cc1cccc(-c2nnn3c2nc(N2CCOCC2)c2cc(Cl)ccc23)c1,i
C=C1C(OC(C)=O)C(=O)C2C(C)(C)C(OC(C)=O)CCC2(C)C1CC(OC(C)=O)/C(C)=C/COC(C)=O (stereo not drawn),i
Cc1cccc(Cn2nc3n(Cc4ccccc4)c(=O)c4ccc(C(=O)NC5CCCC5)cc4n3c2=O)c1,i
Cc1c(CN2CCN(S(C)(=O)=O)CC2)sc2c(N3CCOCC3)nc(-c3cnc(N)nc3)nc12,+
CC1(C)O[C@H]2CC(=O)OC[C@@]23C1=C(O)C(=O)[C@]1(C)C3CC[C@@]2(C)[C@H](c3ccoc3)OC(=O)[C@H]3O[C@]321 (stereo partly drawn),i
CCCC1c2ccc(C)n2CCN1C(=O)Nc1cccc(C)c1 (stereo not drawn),i
Cc1ccc(CN2CC(=O)N(Cc3cccc(F)c3)c3ccccc3S2(=O)=O)cc1,i
SMILES,Methyltransferases
COc1cccc(N2CCN(C(=O)CCCc3nnc4n5nc(-c6ccccc6)nc5c5ccccc5n34)CC2)c1,i
Fc1ccc2c(CCNCc3cccc(OCC(F)(F)C(F)F)c3)c[nH]c2c1,+
CCN1CCN(c2ccc(Nc3ccc(-c4ccc(C(N)=O)cc4)n4ncnc34)cc2)CC1,+
CC(=O)O[C@H]1[C@H](O[C@H]2CC[C@]34C[C@]35CC[C@]3(C)[C@@H]([C@@]6(C)CC[C@@H](C(C)(C)O)O6)[C@@H](O)C[C@@]3(C)[C@@H]5C[C@H](O[C@@H]3O[C@H](CO)[C@@H](O)[C@H](O)[C@H]3O)[C@H]4C2(C)C)OC[C@@H](OC(C)=O)[C@@H]1O,i
COCCN1C(=O)c2c(NC(C)=O)c3cc(F)ccc3n2CC1(C)C(=O)NC1CCCCC1 (stereo not drawn),i
CN(C)Cc1nnc(C2CC(NC(=O)Cc3c(F)cccc3Cl)C2)n1C (stereo not drawn),i
Nc1nnc(-c2cccc(Cl)c2Cl)c(N)n1,i
Cc1ccc(CNC(=O)C2(C)Cn3nc(C(=O)NCCCOC(C)C)cc3C(=O)N2C)cc1 (stereo not drawn),i
OC[C@H]1O[C@@H](n2cnc3c(NC4CCCC4)ncnc32)[C@H](O)[C@@H]1O,i
CCOc1ccc(CCNC(=O)CCc2nnc3n(Cc4ccccc4Cl)c(=O)c4ccccc4n23)cc1,i
N#Cc1ccc2[nH]cc(CCCCN3CCN(c4ccc5oc(C(N)=O)cc5c4)CC3)c2c1,+
COc1ccc(CNC(=O)C2(C)Cn3cnc(C(=O)NCCc4ccco4)c3C(=O)N2C2CC2)cc1 (stereo not drawn),i
Cc1ccc(CN2C(=O)c3nc4ccccc4n3CC2(C)C(=O)NCCC(C)C)cc1 (stereo not drawn),i
